These results are taken from PubChem BioAssay.

Experiment [1] in a line: anti-His antibody binders, primary screen, artefact control for SMM control protein annotation, biochemical, small-molecule microarray, 635 nm fluorescence (AID 1128).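 Also: score merges feature fluorescence with signal-to-noise for each printed compound spot.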 The note with it: anti-His Alexa647 antibody binding, higher = more signal.
Experiment [2] has as its system Human papillomavirus type 1a E7 protein (residues 1-88). Briefly: HPV1a E7 small-molecule binders, primary screen, biochemical, small-molecule microarray, residues 1-88, 635 nm (AID 1129). The following applies: small-molecule microarray binding, fluorescence 635 nm; higher = more signal.
For experiment [3], the target named is Focal adhesion kinase 1 (Homo sapiens) (UniProt Q05397). Put plainly: small-molecule microarray binders of FAK, primary screen, biochemical, 635/667 nm fluorescence, BSA, DTT (AID 1130).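 Also: composite of spot emission at 667 nm and signal to noise over triplicate slides.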 The following applies: PTK2 binding, 635 nm fluorescence, higher = more signal.
Experiment [4] has as its system Fibrinogen (Alexa647-labelled). Put plainly: fibrinogen binders on compound microarrays, profiling panel, artefact control for SMM control-protein annotation, biochemical, small-molecule microarray, 635/667 nm fluorescence (AID 1131).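 Also: z-score merges 667 nm fluorescence with per-spot signal-to-noise over triplicate slides.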 The following applies: fibrinogen-A647 binding fluorescence, higher = more signal.
In experiment [5] the target is Follistatin (Homo sapiens) (UniProt P19883). Briefly: follistatin binders on small-molecule microarrays, primary screen, biochemical, small-molecule microarray, 635/667 nm fluorescence (AID 1132). The following applies: FST binding, 635 nm fluorescence, higher = more signal.
For experiment [6], the target named is Fibroblast growth factor 2 (Homo sapiens) (UniProt P09038). Put plainly: FGF2 binders on small-molecule microarrays, primary screen, biochemical, small-molecule microarray, 635/667 nm fluorescence (AID 1133). The following applies: small-molecule microarray binding, FGF2, fluorescence 635/667; higher = more signal.
A short description of experiment [7]: mitochondrial membrane potential change in A549 cells, profiling panel, cell-based, JC-1 fluorescence, basal, 24 h, 100 nL (AID 1138).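 Also: A549 lung adenocarcinoma cells under basal conditions with no added stimulus; test concentration not given here.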 The note with it: higher = more signal.
Experiment [8] concerns Lefty1. Briefly: Lefty1 binders on small-molecule microarrays, primary screen, biochemical, small-molecule microarray, 635/667 nm fluorescence (AID 1139). The following applies: small-molecule microarray binding, fluorescence 635/667; higher = more signal.
In experiment [9] the test system is wheat germ agglutinin (Triticum aestivum), Alexa647-labelled. Briefly: wheat germ agglutinin binders on compound microarrays, profiling panel, artefact control for SMM control-protein annotation, biochemical, small-molecule microarray, 635/667 nm fluorescence (AID 1140).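 Also: score merges 667 nm feature emission with signal to noise over triplicate slides.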 The following applies: WGA-A647 binding, 635 nm fluorescence, higher = more signal.
Experiment [10] deals with Luciferin 4-monooxygenase (Photinus pyralis) (UniProt P08659). Briefly: firefly luciferase enzyme inhibitors, primary screen, biochemical, luminescence, purified enzyme, 2006 set (AID 1141).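 Also: cell-free assay with purified firefly luciferase at 100 ng per well in PBS; test concentration not given here.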 The note with it: SteadyGlo luminescence, 30 min, higher = more signal, called active from +8 up or from −8 down.
Experiment [11] has as its system Wnt5a (protein binding on small-molecule microarray). Put plainly: Wnt5a binders on small-molecule microarray, primary screen, biophysical, 635/667 nm fluorescence (AID 1142).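 Also: fluorescence read at 667 nm with signal to noise per printed feature.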 The note with it: 635 nm fluorescence, higher = more signal.
Experiment [12] is described as follows: cell viability in Huh7 cells, primary screen, cytotoxicity control for HCV replication inhibitor project, CellTiter-Glo luminescence, basal, 48 h (AID 1143).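 Also: Huh7 hepatoma cells carrying a hepatitis C replication reporter with no stimulus; test concentration not given here.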 The following applies: Huh7 HCV replicon, higher = more signal, called active from +8 up or from −8 down. (In general: In ATP-based viability assays light output follows the ATP content of the culture.)

The nature of experiment [13]: P. aeruginosa biofilm formation inhibitors, primary screen, PAO1 strain, BacTiter-Glo luminescence, LB-PBS (AID 1144). The note with it: 12 h, higher = more signal.
Experiment [14] in a line: CREB reporter modulators without forskolin, primary screen, cell-based, PC12, CRE-LacZ reporter, unstimulated (AID 1145). The note with it: no forskolin, luminescence, 4.5 h, higher = more signal, called active from +8 up or from −8 down.
Experiment [15] is described as follows: CREB reporter modulators under forskolin, primary screen, cell-based, PC12, CRE-LacZ reporter, forskolin-stimulated (AID 1146).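 Also: PC12 cells with 6xCRE LacZ reporter stimulated by forskolin 10 µM; beta-galactosidase reporter signal reflecting CREB driven transcription.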 The note with it: luminescence, 4.5 h, higher = more signal, called active from +8 up or from −8 down.
Experiment [16] has as its target Streptavidin (Streptomyces avidinii) (UniProt P22629). Put plainly: streptavidin binders on small-molecule microarray, primary screen, artefact control for SMM compound annotation, biophysical, 635/667 nm fluorescence (AID 1147).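 Also: signal reflects streptavidin binding to arrayed compounds as a control protein.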 The following applies: streptavidin binding, higher = more signal.
The nature of experiment [17]: small-molecule binders of probe aInhba, primary screen, biochemical, small-molecule microarray, 635/667 nm fluorescence (AID 1148).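 Also: score merges 667nm spot fluorescence with signal-to-noise for antibody binding to printed compounds.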 The following applies: higher = more signal.
The target in experiment [18] is Torsin-1A (Homo sapiens) (UniProt O14656). Put plainly: torsin A binders from cell lysate, primary screen, small-molecule microarray, wild-type, 635/667 nm (AID 1149). The following applies: COS7 hTOR1A-WT lysate, 635 nm fluorescence, higher = more signal.
The target is the same in experiment [19]. Briefly: small-molecule binders of mutant TOR1A in lysate, primary screen, cell lysate, small-molecule microarray, COS7 lysate, 635/667 nm fluorescence (AID 1150).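 Also: score pools 667 nm emission and signal to noise measuring lysate protein binding.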 The following applies: COS7 hTOR1A mutant lysate, 635 nm fluorescence, higher = more signal.
The subject of experiment [20] is Sonic hedgehog protein (Shh). Put plainly: small-molecule binders of Shh protein, primary screen, biochemical, small-molecule microarray, 635/667 nm fluorescence (AID 1151).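 Also: Shh protein binding to compounds spotted on small-molecule microarray slides; score combines spot fluorescence intensity with signal-to-noise across triplicate slides.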 The following applies: small-molecule microarray binding, 635 nm fluorescence; higher = more signal.

Molecules are shown by their SMILES. The source made the active and inactive calls. Unless noted, no rule for the calls is given here.

Sequence of Follistatin (Homo sapiens) (P19883 whole entry, looked up): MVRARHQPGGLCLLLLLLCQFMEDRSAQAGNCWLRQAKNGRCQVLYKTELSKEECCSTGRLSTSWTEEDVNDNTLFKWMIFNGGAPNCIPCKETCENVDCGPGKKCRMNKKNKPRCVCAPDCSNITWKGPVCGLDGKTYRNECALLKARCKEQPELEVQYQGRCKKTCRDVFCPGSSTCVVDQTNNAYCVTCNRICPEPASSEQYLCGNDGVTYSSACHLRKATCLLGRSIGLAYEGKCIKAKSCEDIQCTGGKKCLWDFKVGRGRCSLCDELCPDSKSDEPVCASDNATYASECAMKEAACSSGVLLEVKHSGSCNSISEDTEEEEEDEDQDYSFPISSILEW
Sequence of Fibroblast growth factor 2 (Homo sapiens) (P09038 whole entry, looked up): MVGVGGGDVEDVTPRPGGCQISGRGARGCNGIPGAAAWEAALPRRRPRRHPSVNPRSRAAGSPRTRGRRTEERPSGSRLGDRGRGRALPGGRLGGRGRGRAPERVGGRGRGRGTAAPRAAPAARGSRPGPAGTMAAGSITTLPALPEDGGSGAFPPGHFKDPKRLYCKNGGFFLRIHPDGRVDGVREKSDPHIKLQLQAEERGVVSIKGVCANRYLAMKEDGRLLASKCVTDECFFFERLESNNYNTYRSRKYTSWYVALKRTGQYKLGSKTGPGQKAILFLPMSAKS
Sequence of Focal adhesion kinase 1 (Homo sapiens) (Q05397 whole entry, looked up): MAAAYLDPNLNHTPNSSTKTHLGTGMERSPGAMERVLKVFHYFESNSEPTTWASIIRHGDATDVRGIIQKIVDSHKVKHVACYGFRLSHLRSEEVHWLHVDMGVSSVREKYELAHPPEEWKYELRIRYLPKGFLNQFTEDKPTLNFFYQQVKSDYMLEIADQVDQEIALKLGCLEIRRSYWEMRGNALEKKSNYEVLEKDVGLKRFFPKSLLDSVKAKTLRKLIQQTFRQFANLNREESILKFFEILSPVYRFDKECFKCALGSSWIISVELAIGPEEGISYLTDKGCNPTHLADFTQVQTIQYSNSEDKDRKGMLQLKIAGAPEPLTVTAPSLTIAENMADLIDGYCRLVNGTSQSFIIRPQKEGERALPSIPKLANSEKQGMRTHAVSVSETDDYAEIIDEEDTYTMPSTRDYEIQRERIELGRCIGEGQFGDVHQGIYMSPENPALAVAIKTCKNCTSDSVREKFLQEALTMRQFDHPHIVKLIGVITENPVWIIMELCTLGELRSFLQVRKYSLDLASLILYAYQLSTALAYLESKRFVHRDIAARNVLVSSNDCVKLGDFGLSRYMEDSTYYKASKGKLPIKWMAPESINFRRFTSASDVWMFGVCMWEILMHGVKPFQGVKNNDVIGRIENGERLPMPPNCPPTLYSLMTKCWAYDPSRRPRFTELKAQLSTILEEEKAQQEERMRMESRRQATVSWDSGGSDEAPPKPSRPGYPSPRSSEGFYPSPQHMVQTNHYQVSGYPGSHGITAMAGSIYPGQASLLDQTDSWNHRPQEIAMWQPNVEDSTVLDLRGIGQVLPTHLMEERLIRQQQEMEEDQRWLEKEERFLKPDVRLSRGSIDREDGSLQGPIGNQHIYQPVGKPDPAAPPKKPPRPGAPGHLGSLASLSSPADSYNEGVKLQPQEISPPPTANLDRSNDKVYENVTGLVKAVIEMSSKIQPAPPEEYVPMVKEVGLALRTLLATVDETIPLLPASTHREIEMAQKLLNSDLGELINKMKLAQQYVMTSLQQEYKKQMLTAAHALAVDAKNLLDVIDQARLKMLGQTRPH
Sequence of Torsin-1A (Homo sapiens) (O14656 whole entry, looked up): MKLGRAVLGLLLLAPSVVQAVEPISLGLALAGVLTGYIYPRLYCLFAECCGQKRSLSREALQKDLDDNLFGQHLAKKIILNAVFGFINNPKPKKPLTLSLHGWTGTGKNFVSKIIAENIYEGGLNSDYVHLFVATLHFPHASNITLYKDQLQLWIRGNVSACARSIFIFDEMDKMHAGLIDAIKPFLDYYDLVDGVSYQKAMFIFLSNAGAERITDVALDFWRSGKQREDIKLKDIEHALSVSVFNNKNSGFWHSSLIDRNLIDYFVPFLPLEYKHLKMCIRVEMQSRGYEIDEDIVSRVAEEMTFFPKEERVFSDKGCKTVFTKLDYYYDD
Sequence of Streptavidin (Streptomyces avidinii) (P22629 whole entry, looked up): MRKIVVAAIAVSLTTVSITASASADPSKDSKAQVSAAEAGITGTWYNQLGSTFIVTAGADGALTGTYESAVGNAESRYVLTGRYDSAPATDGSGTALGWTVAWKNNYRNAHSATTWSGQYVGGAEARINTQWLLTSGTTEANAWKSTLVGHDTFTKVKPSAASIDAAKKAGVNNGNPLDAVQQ
Sequence of Luciferin 4-monooxygenase (Photinus pyralis) (P08659 whole entry, looked up): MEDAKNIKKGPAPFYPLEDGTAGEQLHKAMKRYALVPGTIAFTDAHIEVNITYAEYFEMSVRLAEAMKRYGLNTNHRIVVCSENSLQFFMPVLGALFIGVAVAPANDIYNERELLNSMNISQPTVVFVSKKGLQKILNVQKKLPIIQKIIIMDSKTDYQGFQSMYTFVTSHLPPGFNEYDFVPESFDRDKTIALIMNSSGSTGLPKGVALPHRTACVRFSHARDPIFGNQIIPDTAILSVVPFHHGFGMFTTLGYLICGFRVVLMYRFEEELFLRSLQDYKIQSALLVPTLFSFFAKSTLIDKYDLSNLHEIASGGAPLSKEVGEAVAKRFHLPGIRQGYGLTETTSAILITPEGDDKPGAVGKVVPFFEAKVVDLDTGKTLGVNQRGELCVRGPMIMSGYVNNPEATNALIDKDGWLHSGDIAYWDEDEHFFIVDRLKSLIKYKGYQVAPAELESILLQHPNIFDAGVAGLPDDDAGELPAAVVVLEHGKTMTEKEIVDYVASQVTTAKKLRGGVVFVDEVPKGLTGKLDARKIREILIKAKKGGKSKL

In the case of `CN1C(=O)C2C=CC(C(O)C(C)(C)C)N(Nc3ccccc3)C2C1=O` (stereo not given), the composite z-score in experiment [1] is 0.218; in experiment [2], -0.178; in experiment [3], 0.694; in experiment [4], -0.0163; in [5] it was -0.288; in experiment [6] it was -0.695. For the same molecule, the composite z-score is -1.06 in experiment [8]; -0.062 in experiment [9]; 0.04 in experiment [11]; 0.0034 in experiment [16]; -0.157 in experiment [17]; 0.392 in experiment [18]. Also, the composite z-score in [19] was -0.419; in [20] it was -0.624. Moreover, the z-score in [7] is 0.31; in experiment [10], 0.856 (inactive); in experiment [12] it was 1.07 (inactive); in experiment [13], -0.101 (inactive); in experiment [14], 0.24 (inactive); in experiment [15], 0.124 (inactive).
As for `COc1c(C)cc(-c2cc3c(c(-c4ccccc4)n2)[Si](C(C)C)(C(C)C)O[C@H]3c2ccccc2)cc1C`, the composite z-score is 0.235 in experiment [1]; -0.26 in experiment [2]; -0.0638 in experiment [3]; -0.243 in experiment [4]; 0.145 in experiment [5]; -0.212 in [6]. Moreover, the composite z-score in experiment [8] was 0.377; in [9], 0.124; in [11] it was -0.0797; in [16], -0.0096; in experiment [17], -0.119; in experiment [18], -0.381. For the same molecule, the values for the composite z-score in experiment [19] and in experiment [20] were -0.22 and 0.618, respectively. For the same molecule, the z-score in experiment [7] is 0.125; in experiment [10] it was 0.407 (inactive); in experiment [12], 0.393 (inactive); in experiment [13], -0.0188 (inactive); in experiment [14], -0.244 (inactive); in experiment [15], -0.0226 (inactive).
On to `CN1C(=O)C2C=CC(C(O)C=Cc3ccc([N+](=O)[O-])cc3)N(N3CCCCC3)C2C1=O` (stereo not given), for which the composite z-score was 1.25 in [1]; 1.2 in experiment [2]; 0.518 in experiment [3]; 0.966 in experiment [4]; 1.4 in [5]; 0.544 in [6]. Moreover, the composite z-score was 0.393 in experiment [8]; 1.28 in experiment [9]; 1.32 in [11]; 2.09 in [16]; 1.22 in [17]; 0.704 in experiment [18]. The composite z-score was determined as 0.451 in experiment [19] and 0.909 in [20]. For the same molecule, the z-score in experiment [7] is 0.39; in [10], -1.79 (inactive); in experiment [12], 0.795 (inactive); in [13], 0.287 (inactive); in experiment [14], -0.519 (inactive); in experiment [15] it was 0.855 (inactive).
As for `O=C1OCCC=C[C@H]2OC34C=CCN(c5ccc6ccccc6c5)C(=O)[C@H]3N(CCCCCCO)C(=O)[C@@H]4C12` (stereo not given in full), the composite z-score in [1] is -0.365; in experiment [2], -0.992; in [3] it was -0.0504; in [4] it was -0.771; in [5], -0.761; in experiment [6] it was -0.97. In addition, the composite z-score in experiment [8] is -0.61; in [9], -0.451; in experiment [11] it was -0.315; in experiment [16] it was -1.1; in experiment [17], -0.179; in experiment [18] it was 2.39. Further, the composite z-score in [19] was 2.75; in [20] it was -0.305. Moreover, the z-score in experiment [7] is 1.48; in [10] it was -1.2 (inactive); in experiment [12] it was -0.211 (inactive); in experiment [13], -0.0556 (inactive); in experiment [14], 0.0605 (inactive); in experiment [15], 0.771 (inactive).
For `COC(=O)[C@@]1(Cc2ccccc2)[C@H]2c3cc(C(=O)N(C)C)n(Cc4ccccc4)c3C[C@H]2CN1C(=O)c1ccccc1`, the composite z-score in experiment [1] is 1.21; in [2] it was 1.13; in experiment [3] it was 0.614; in [4] it was 0.839; in experiment [5], 0.241; in experiment [6], -0.605. For the same molecule, the composite z-score is -0.0169 in experiment [8]; 1.04 in experiment [9]; 0.347 in [11]; 1.68 in experiment [16]; 0.209 in experiment [17]; -0.314 in [18]. Also, the composite z-score in experiment [19] is 0.766; in experiment [20], -0.867. Also, the z-score in experiment [7] was 0.458; in experiment [10] it was 1.66 (inactive); in experiment [12], -0.513 (inactive); in [13], 0.0307 (inactive); in experiment [14], 0.776 (inactive); in experiment [15], 1.08 (inactive).
